The supplement of paper PMC12632987

T1: FBXL12, Q9NXK8
T1 chain: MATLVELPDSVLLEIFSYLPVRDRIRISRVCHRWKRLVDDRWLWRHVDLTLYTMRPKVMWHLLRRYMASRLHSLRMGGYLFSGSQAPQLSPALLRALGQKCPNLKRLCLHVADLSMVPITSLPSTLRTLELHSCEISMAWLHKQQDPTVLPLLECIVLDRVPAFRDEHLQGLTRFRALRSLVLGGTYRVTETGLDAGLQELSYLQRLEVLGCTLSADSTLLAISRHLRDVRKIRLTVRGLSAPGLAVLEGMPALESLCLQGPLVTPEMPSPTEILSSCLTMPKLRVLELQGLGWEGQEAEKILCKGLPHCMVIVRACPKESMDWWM


Target: T1, FBXL12, Q9NXK8
Test: median log2 fold change of GCK-ALFA target abundance (FLAG IP / Myc IP barcode read proportion) (log2 ratio); each designed protein is fused to an ALFA-tag nanobody in HEK293 cells to bring the named protein to FLAG-tagged glucokinase (GCK); Myc marks an untargeted standard; higher = target protein stabilised (more abundant)
Details: target protein: 3xFLAG-MCP-GCK-ALFA reporter; HEK293 landing pad (RPLP)
Summary of the method: (§1)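 Sequencing of reverse-transcribed, amplified circular RNA barcodes from anti-FLAG and anti-Myc immunoprecipitates provided the readout for an ALFA-nanobody-fused binder library recombined into HEK293 landing-pad cells. Those cells were induced with 2 μg mL^−1 doxycycline, transfected with a plasmid expressing a FLAG-tagged target and a Myc-tagged standard, and lysed after 48 h. Target abundance is the per-binder median log2 ratio of FLAG to Myc barcode read proportions. Only barcodes at a proportion of ≥10^−7 in both replicates and binders with ≥3 barcodes per replicate were kept, with a 10^−6 pseudocount added before the two replicates were pooled.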

Binder | median log2 fold change
FBXL12_hotspot_77_92 (protein) MSHLEIVVSQPATPPERREEALARARHTARYAAEIARGAKERQPELRITLVVRSEADPETTRALVRILAETAKELGVELVVEVAPENEAVAREVLAELGL | 0.051
FBXL12_hotspot_77_91 (protein) MKTVTIRVSFPAVPPEEAEALRERALRAMETALEIARGLKAAHPDVKIVIVLRIEGNPEVAREVAERAVREAHELGIEFRDESAPEVRAAAEALLAALAA | -0.734
FBXL12_hotspot_78_93 (protein) MRTLVISIPAFVSPDAAARARGIAYQAAAAIEALRAGWEVVISHADTPEAKRAALTILERAVAETGDEARIRSEEGRGAREILAELRAALAAEDEAAAAA | -0.726
FBXL12_hotspot_109_5 (protein) MTVLLVARATTPEAARRTGETALAIARGLRAAGHEVIAVIVTLEEAREIAEATAAELRALGAEVRLRTAATPEEVERAYAELRAEALARLDAREAAAAAA | -0.531
FBXL12_hotspot_69_89 (protein) MIEVRASESSIEYVKELAESALKLAKKALKEKDLETLLKLAEILISAAREIAKYEPEYALELLKELLKLLKEAKTEEAEKAAKEAEKAIKEIKKLIEERK | 0.238
FBXL12_hotspot_69_88 (protein) MIEVRVSESSVEYALELGRAAVEKLEEAVKNGDWETAERLVDLIISIAEAIAELRPEEAIELLERAAKILKKDDSEKAKELLEKVEKKIKELKKKAKELK | -0.107
FBXL12_hotspot_69_87 (protein) EFTVIVRDVSVEYALALAEAALERAEEALAAGDREAFLRLARVALAAIENILEEDPERALELAERLAELLERADDPRFEPLLERARELIERARRLLEERR | -0.369
FBXL12_hotspot_81_96 (protein) ATRELRITLQFTADDTEEEIIRRGRYHLELMYEAAKAGWEIASVTLDEAALEKSLTPERQALARRVTAILQEAAAEFRAARDAPDSVFDAILAEALARLA | 0.19
FBXL12_hotspot_109_6 (protein) MRVILSALGTEPELAERTFEATVTIAEGLLAAGHEVRVVLVAVEENREVAEAAAARLRALGAEVRLVVEETPEAAREAHERLLAEAEEELDREEEERERA | 0.11
FBXL12_hotspot_69_90 (protein) MIEVKASKESVDYVAELMKSALELAKKYLKEGDYENLLKAAEILIGAARAIKEYKPEEAAKLLEELIKVLKEAGTPEAKELAKEAEKVLEEIKKIIKERE | -0.0708
FBXL12_hotspot_78_95 (protein) MRVLRIVIPADLPPDPEQRQRGIEYQAQAAIEAVRAGWEVVIEAADTPEAKRAALEILRRTLAETGDPERIRSPEGENAREILARLEAELAAEEAAAAAA | -0.49
FBXL12_hotspot_78_94 (protein) MRKLVITIPEPVTPDEEARRRGVEYQAQAAIEALKAGWEVVISHADTPEAKRAALEILEKAVAETGDKEKIKSADGKNADEMLAELKAELAEEEARRAAA | 0.319

The binders below were run against GABARAPL2, P60520 in the same assay as above. Details: target protein: 3xFLAG-MCP-GCK-ALFA reporter; HEK293 landing pad (RPLP).
Summary of the method: as §1

Sequence of GABARAPL2, P60520 (P60520 whole entry): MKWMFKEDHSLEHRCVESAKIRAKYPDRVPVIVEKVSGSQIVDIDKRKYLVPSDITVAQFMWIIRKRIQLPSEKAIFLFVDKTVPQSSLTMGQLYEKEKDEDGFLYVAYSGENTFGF

Binder | median log2 fold change
GBRAPL2_0_7187 (protein) YRKEIEEAKKLSIEEAAEKFIKLVKEAVEDPSFSKEEIEELALEIVDTLVEIVKKENTEEAEDIYAETIREIREILEKVDPNLAAYVETEGFSKLLEIEE | 0.0199
GBRAPL2_0_7206 (protein) YEAEIEAAKKLTPEEAFKKLKELVKKLAKDTSLSKEELEKILEAIIDLAYEIYKKEKTEEAEEAFDEIVDLAVEAAAKRDPNLAAYIATYGGSKIMEAES | 0.12
GBRAPL2_0_7188 (protein) VEERIKEAEKLSIEEASKKFIEIIKEVVEDPSYSLEEIEEIALRIMKALTKIVKKENTEEAEKIYAETADKIREILSKVDPNIANYIETEAYSELLEIEE | -0.00159
GBRAPL2_0_7198 (protein) YLERIEKAKELSPEETFKALKEIVKELAEDDSISLEELEEILEKIVELAAEKVKETKKEEDLEKFDEIVDLATEAAAKRDPNLAAYIDTYGGSLLIEVEE | 0.104
GBRAPL2_0_7200 (protein) YLEEIEKAKELSPEEAFKKLKELVKELAEDDSISLEELEEILEKIIELAAEKVKETKSEEDLKKFDEIVDLATEAAAKRDPLLAAYIDTYGGSLLIEVEE | 0.104
GBRAPL2_0_7205 (protein) YEEEIEKAKELSPEELFKALKELVKKLKEDDSISLEELEEILLRILELAAEKVKEVKTEEAEEAFDELVELAVEAMKKRDPNMANYIETYGGSLLYEIES | 0.126
GBRAPL2_0_7202 (protein) YLEEIEKAKELSPEELFKKLKELVEKLAEDDSISPEEKEEILLKIVELAAEKVKETKTEEDEKKFEEIVELAVKVAEKIDPNLAAYIRTHAGSLLYENES | 0.0999
GBRAPL2_0_7196 (protein) YLERIEKMKKLSPEEAYKEAKKLVEELAKDESISPEELEKILEAILEMMAEFVKKTKKEEMEKKFDEIADLAVEAAAKKDPNLAAYIASYAGSLRVEVES | 0.192
GBRAPL2_0_7195 (protein) VEEEIERISELPIEEAAEEGVRLVERVVADPSFTDEEKVEVALRVVDILAKKVKEEKTEEAEDIYVEALDEIRKLLLSVGPELANYVYAEGGSELMEIES | 0.163
GBRAPL2_0_7199 (protein) YLEEIEKAKELSPEEAFEKLEKLVKELAEDDSISLEELEEILEAIIELAAEKVKETKREEDLEKFDRIVDLAAEAAAKRDPNLAAYIRTYGGSLLIEVEE | 0.196
GBRAPL2_0_7197 (protein) YLKEIEEMKKLSPEEAFEKAKELVKKLAEDKTISPEELEKILEAILELAAEIVKKTKEEKMEEKFDELADLAVKAAAKKDPNLAAYIASYAGSLRYEVES | 0.245
GBRAPL2_0_7201 (protein) YLEEIEKAKKLSPEEAFKKLKELVKKLAEDDSISLEELEEILEKILKLAAEKVKKTKKEEDLEKFEEIVDLATEAAAKRDPLLAAYIDTYGGSLLIEVEE | 0.0418
GBRAPL2_0_7194 (protein) IEERIEELKKLSIEEAVKEGIRLVKEVKEDESFSKEEIVEIAERVAKIVAEKAKEEKTEEALDLAWKFADEVREILKEIDPNDAAYVESEIGSELMEIES | 0.238
GBRAPL2_0_7203 (protein) YLEEIEKAKSLSPEELFKKLKELVKKLAEDKSISPEEKEEILEAIIKLAGEKVKETKTEETEKQFDEIVELAVEVAEKIDPNLAAYIRTLAGSLLYENES | 0.0798
GBRAPL2_0_7191 (protein) YEEELKKISELPIEEFAKRGVELVERAAKDPSLTLEELEELAERVIELLIEKVKEEKTEEAEEIYVEAADRIREILLKIDPNLAADVATEAGAGLYEIES | 0.23
GBRAPL2_0_7204 (protein) YLEKIEKAKSLSPKELFEALKKLVKELAKDKSVSPEEKEEILEAIIKLAAERVKETKTEEDEKAFEEIVKEAVKVAEKIDPNLAAYVRTYAGSLLYEIES | 0.0789
GBRAPL2_0_7189 (protein) LEERLEAARELSIEEAAEELLRLIREAVEDPSFSLEEIEELARRAVEVLVEIVRRENTEEAEEIAAETADEMREILLEIDPNLAADVETEFYSELLEIEE | -0.521
GBRAPL2_0_7192 (protein) YEERLEEISKLPIEEFAKEAVRIVEEAAKDPSLSLEELEEIALRAIRLLYEKVKEEKTEEAEDIYVEAADRIREILKKIDPNLAAYVATEAGALLYEWES | -0.305
GBRAPL2_0_7190 (protein) YEEELEEISKLPIEEFAERGVELVERAVADPSLSLEELEELALRVIRLLYEKVKEEKTEEAEDIYVEAADRIAAILAAVDPRLAAYVATEAGSLLYEWES | -0.38
GBRAPL2_0_7193 (protein) IEERIEKMKELSIEEAVKEGIEIVEEVMKDPSFTDEEKVEIAERVVDIVAEKAKEEKTEEALDLAVEFARKVREILEKISPEDAAYVETRMGAELMEIES | 0.33
